Bioassay records: PubChem, National Center for Advancing Translational Sciences (NCATS)
FUS yeast rescue: suppressors of FUS proteinopathy in yeast. hit rate 0.24% among 390,000. S. cerevisiae FUS-expressing, growth rescue, OD600, 24 h. Potency, µM (doses to about 76.6 µM), hits mostly activators; also: nearly all actives have a fitted effect of over 55% in size
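Yeast expressing FUS under galactose induction, OD 0.005 in 2% galactose medium; compounds in a dilution series, 24 h at 30C. Growth rescue by absorbance at 600 nm; CP55940 positive control, DMSO negative.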
TDP43 rescue: TDP-43 toxicity inhibition in yeast. AID 652104. Potency, µM (highest dose often 46.1 µM), hits mostly activators. TDP-43 expressing yeast growth rescue, BacTiter-Glo, 24 h. hit rate 1.8% among 410,000; also: nearly all actives have a fitted effect of over 50% in size
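Readout is BacTiter-Glo luminescence of cell growth, so inhibitors register as activators. TDP-43-expressing yeast at OD600=0.02 in galactose medium, after raffinose pregrowth to mid-log, were incubated with compound for 24 hr at 30 deg C.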
Abeta yeast res: restores growth of yeast expressing A-beta42 peptide; yeast expressing A-beta42, growth rescue, OD600, 48 h; response scale: 0% DMSO, 100% iron-clioquinol control; Potency, µM (highest dose often 46.1 µM), most hits filed as activators; hit rate 0.063% among 410,000; AID 1347071; also: nearly all actives have a fitted effect of over 55% in size
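Yeast A-beta toxicity model in growth medium with pinned compounds, 48 h at 30 C; growth read as absorbance at 600 nm. Normalized to FeCl3/clioquinol equimolar mix (positive) and DMSO (negative).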
aSyn rescue: inhibitors of alpha-synuclein toxicity in yeast; AID 652106; Potency, µM (series often up to 46.1 µM), most hits filed as activators; Yeast expressing alpha-synuclein, growth rescue, BacTiter-Glo, 24 h; hit rate 0.14% among 370,000; also: nearly all actives have a fitted effect of over 65% in size
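Screening used galactose-induced yeast with toxic alpha-synuclein levels, exposed to compound for 24 hr at 30 deg C. Cell growth, read with BacTiter-Glo luminescence, gave the measured signal.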
A number is an active result; 0 = inactive; ? = inconclusive; - = not tested or not shown; [ ] = dose if it differs, or a comment. The list is not random: actives were taken first. Their share in the collection is about 2.1%. Calls follow the shape of the dose curve; as a rule, active = well fitted curve in the direction sought with a large enough effect; inconclusive = small, poorly fitted or top-dose-only effect, or another doubt; inactive = no such curve, though single readings can be large; an effect the other way counts as inactive or inconclusive.

SMILES	FUS yeast rescue	TDP43 rescue	Abeta yeast res	aSyn rescue
CSc1nn(Cc2cccc(Cl)c2)c(N(C(C)=O)C(C)=O)c1S(=O)(=O)c1ccccc1	0	11.2µM	0	-
COc1cccc(C(O)c2nc(-c3ccccc3)cs2)c1 (stereo unspecified)	0	16µM	0	0
CCOc1ccc(C2C(C(=O)Nc3ccccc3)=C(C)Nc3nc(-c4ccccc4Cl)nn32)cc1OC (stereo unspecified)	32µM	0	0	-
Cc1ccc(Cl)cc1N1CCN(C(=O)c2noc(C)c2[N+](=O)[O-])CC1	0	13µM	0	0
Brc1ccc[n+](CCc2ccccc2)c1	-	-	-	0
CNc1ccc(/C=C2\C=Cc3ccccc32)cc1OC	-	-	-	0
CCC1CCc2sc(C(=O)N(C)CC(=O)Nc3ccc(N4CCOCC4)cc3)cc2C1 (stereo unspecified)	0	8.91µM	0	0
O=[N+]([O-])c1cc(F)c2cccnc2c1O	0	4µM	?	?
CC(C)N(C(=O)c1ccccc1-c1ccccc1)C(C)C	0	0	0	20µM
CNc1ccc(-c2nc(-c3ccncc3)no2)cc1[N+](=O)[O-]	0	0	0	-
CCCCc1ccc(NC(=O)COC(=O)c2ccccc2OCC(=O)Nc2ccc(Br)cc2)cc1	-	-	-	0
Nc1ncnc2c1ncn2[C@@H]1O[C@H](COP(=O)(O)OP(=O)(O)OP(=O)(O)OP(=O)(O)OC[C@@H]2O[C@H](n3cnc4c(N)ncnc43)[C@@H](O)[C@H]2O)[C@@H](O)[C@H]1O	-	-	-	7.3µM
CC(C)CCNC(=O)c1ccc2c(c1)N(Cc1ccccc1F)C(=O)c1ccccc1S2=O (stereo unspecified)	0	0	0	-
Cn1c(NCC(O)c2ccccc2)nc2c1c(=O)n(Cc1ccc(Cl)c(Cl)c1)c(=O)n2C (stereo unspecified)	8.9µM	0	0	0
Cc1ccc(-c2ccc(=O)n(CC(=O)NCCc3ccc(Cl)cc3)n2)cc1	0	22.4µM	0	-
O=C(NCc1ccc2c(c1)OCO2)c1cnc2ccccn2c1=O	0	0	0	0
Cc1ccc(Nc2nc(NCc3ccco3)nc3nccnc23)cc1C	-	-	-	0
O=C(c1ccco1)N1CC2(CC(c3ccc(Cl)cc3)=NO2)CN1Cc1ccc(Br)cc1 (stereo unspecified)	0	32µM	0	0
CCOC(=O)[C@@]12CCCC=C1N(CCc1ccc(Cl)cc1)C(=O)[C@H]2CC(=O)N1CCCCC1	0	-	-	-
Cc1ccccc1NC(=O)Cn1nnc(-c2ccncc2)n1	0	-	-	-
C/C(=N\NC(=O)Cc1cccs1)c1ccco1	0	-	-	-
COc1ccc(C(=S)N2CCN(C)CC2)cc1Br	0	0	0	0
O=C(COC(=O)c1cc(Cl)ccc1[N+](=O)[O-])Nc1cccc2ccccc12	-	20µM	0	0
Cc1cccc(NCc2nc3ccccc3n2Cc2ccccc2)c1	0	16µM	?	0
O=C(NNc1nc2ccccc2s1)c1ccc(F)cc1	-	?	0	0
SMILES	FUS yeast rescue	TDP43 rescue	Abeta yeast res	aSyn rescue
Cc1cc(-c2n[nH]c(=S)n2N=Cc2ccc(O)cc2)n[nH]1	0	-	-	-
O=C(Nc1ccc(Cl)cc1)O[C@@H]1CC[C@@]23CCCN2C(=O)CCC[C@H]3C1	0	-	-	-
CCOC(=O)Nc1cccc(C(=O)O)c1	0	0	0	0
O=C(c1cscn1)N1CCC(Oc2cccnc2)CC1	0	-	-	-
CC(CNC(=O)c1cc(-c2ccccc2)n[nH]1)c1ccccc1 (stereo unspecified)	0	35µM	0	-
Cc1ccc(C(=O)Nc2ccccc2Sc2ccccc2)cc1	0	0	0	0
CC(=O)Nc1ccc(C(=O)CCl)cc1	0	10µM	0	0
Cc1ccc(NC(=O)CSc2nnc(-c3ccccc3)n2C)cc1	-	-	-	0
CN(C)c1cc(-c2ccc(Br)cc2)oc(=O)c1Cl	0	7.94µM	0	0
NC(=S)NN=C1CSSC1	0	20µM	?	2.82µM
COc1ccc(NC(=O)c2cc3ccccc3o2)cc1OC	0	12.6µM	0	0
O=C(COC(=O)C1CCCC1)Nc1cccc(Cl)c1Cl	0	0	0	0
CCOc1ccccc1C(=O)Nc1ccc2nc(N3CCN(c4ncccn4)CC3)cc(C)c2c1	0	17.8µM	0	0
